Among the data in PubChem BioAssay AID1259421 (Broad Institute, 2018) are activity change, negative = inhibition values, retold here.

“And” between values parts separate entries of the source, which are not always exact repeats. Equal values may be shown once. In all, about 6,400 compounds went through this assay and about 610 (9.5%) were called active. Cut-off read from the data, not from the text of the source: active = activity change below about -70%; inconclusive = no clear call, values can overlap the other calls; inactive = above that. Only a selection was taken, and actives are over-represented in it overall. A structure can be active in one record and inactive in another.

The assay can be described thus: Toxoplasma gondii ME49Luc growth in HeLa cells, luciferase, no IFN-y, primary screen (AID 1259421). Particulars: T. gondii ME49Luc in HeLa, 72 h, stronger effect = lower value, concentration not given here.
Consider `O=C(COc1ccc(C(=O)c2ccccc2)cc1)NC1CCN(Cc2ccccc2)CC1`, for which the activity change, negative = inhibition is -17.8% (inactive).

For `CO/N=C(/C(=O)NC1C(=O)N2C(C(=O)OC(C)OC(C)=O)=C(COC(N)=O)CSC12)c1ccco1` (stereo not given), the activity change, negative = inhibition was 4.1% (inactive).

On to `C=CC(=O)Nc1ccc2ncnc(Nc3ccc(OCc4cccc(F)c4)c(Cl)c3)c2c1`, for which the activity change, negative = inhibition was -52.5% (inactive).

As to `CCCCC/C=C\C/C=C\C/C=C\CCCCCCC(=O)O`, the activity change, negative = inhibition was 4.57% (inactive).

As for `C#C[C@]1(O)CC[C@H]2[C@@H]3CCC4=CC(=O)CC[C@@H]4C3CC[C@@]21CC` (stereo not given in full), the activity change, negative = inhibition was -83.6% (active).

Consider `CCCS(=O)(=O)Nc1ccc(F)c(C(=O)c2c[nH]c3ncc(-c4ccc(Cl)cc4)cc23)c1F`, for which the activity change, negative = inhibition was -58.2% (inactive) and -67.7% (inactive).

On to `O=C(NC1CCN(Cc2ccccc2)CC1)c1ccc(I)cc1`, for which the activity change, negative = inhibition is 21.8% (inactive) and 21.3% (inactive).

With `O=Cc1ccccc1O[C@@H]1O[C@H](CO)[C@H](O)[C@@H](O)[C@H]1O`, the activity change, negative = inhibition was 4.65% (inactive).

In the case of `COc1cccc(OC)c1-c1cc(C(=O)NC2(C(=O)O)C3CC4CC(C3)CC2C4)nn1-c1ccc(C(=O)N(C)CCCN(C)C)cc1C(C)C` (stereo not given), the activity change, negative = inhibition was -1.72% (inactive).

As to `CC(=O)O[C@H]1C[C@@H](OC(C)=O)C(C)(C)C2C[C@@H](O)[C@]3(C)C(CC[C@@]4(C)[C@H](c5ccoc5)OC(=O)[C@H]5O[C@]543)[C@]21C` (stereo not given in full), the activity change, negative = inhibition was 5.63% (inactive).

`N#CC[C@@H](C1CCCC1)n1cc(-c2ncnc3[nH]ccc23)cn1`: the activity change, negative = inhibition was 1.99% (inactive).

For the compound `C=CC(C)(O)CC[C@@H]1[C@@]2(C)CCCC(C)(C)C2CC[C@@]1(C)O` (stereo not given in full), the activity change, negative = inhibition is 13.1% (inactive).

`NC(N)=NC(N)=NCCc1ccccc1`: the activity change, negative = inhibition was -13.4% (inactive).

Turning to `CC1(C)CCC(C)(C)c2cc(Cn3cccn3)c(/C=C/c3ccc(C(=O)O)cc3)cc21`, the activity change, negative = inhibition is 15.2% (inactive).

Regarding `CC(CCC(=O)NCC(=O)O)C1CCC2C3CCC4CC(O)CCC4(C)C3CC(O)C12C` (stereo not given), the activity change, negative = inhibition was -5.76% (inactive).

For `CN(C)[C@@H]1CCc2[nH]c3ccc(NC(=O)c4ccc(F)cc4)cc3c2C1`, the activity change, negative = inhibition is 0.289% (inactive) and 6.81% (inactive).

For the compound `CC(=O)Nc1ccc(S(=O)(=O)Nc2onc(C)c2C)cc1`, the activity change, negative = inhibition is 6.51% (inactive).

Turning to `COc1ccc(C[C@H](N)C(=O)N[C@@H]2[C@@H](CO)OC(n3cnc4c(N(C)C)ncnc43)[C@@H]2O)cc1` (stereo not given in full), the activity change, negative = inhibition is -80.4% (active) and -91% (active).

In the case of `COC(=O)c1csc(C(=O)c2c[nH]c3ccccc23)n1`, the activity change, negative = inhibition was 5.76% (inactive).

On to `CCS(=O)(=O)N1CCN(c2ccc(Nc3ncc(C(N)=O)c(NC4CC4)n3)cc2)CC1`, for which the activity change, negative = inhibition was -79.3% (active).

With `CCC(CC)(CC(=O)Nc1cccc(/C=C/c2nc(C3CCC3)cs2)c1)C(=O)O`, the activity change, negative = inhibition is 41.5% (inactive).

Consider `NC(N)=NCC1COC2(CCCCC2)O1` (stereo not given), for which the activity change, negative = inhibition is -1.54% (inactive).

Regarding `COc1ccc(-c2noc(CC(=O)O)c2-c2ccc(OC)cc2)cc1`, the activity change, negative = inhibition is 7.28% (inactive).

Take `CC(=O)OCC(=O)[C@@]1(O)[C@H](C)CC2C3CCC4=CC(=O)C=C[C@]4(C)[C@@]3(F)[C@@H](O)C[C@@]21C` (stereo not given in full): the activity change, negative = inhibition is -8.27% (inactive).

Take `CCOC(=O)c1c(C)[nH]c2ccc3c(c12)CN1CCc2cc(OC)ccc2C1O3` (stereo not given): the activity change, negative = inhibition is 5.91% (inactive).

On to `Oc1c(Cl)cc(Cl)c2cccnc12`, for which the activity change, negative = inhibition was -83.9% (active) and -88% (active) and -90% (active).

Turning to `CC(C)(C(=O)O)c1ccc(C(=O)CCCN2CCC(OC(c3ccccc3)c3ccccc3)CC2)cc1`, the activity change, negative = inhibition was 6.98% (inactive).

Regarding `CC(=O)N(C)C1(c2ccccc2)CCN(CCC[C@]2(c3ccc(Cl)c(Cl)c3)CCCN(C(=O)c3ccccc3)C2)CC1`, the activity change, negative = inhibition is -7.4% (inactive).

With `O=C1C(c2c(O)[nH]c3ccccc23)=Nc2ccccc21`, the activity change, negative = inhibition was -5.14% (inactive).

As to `Cc1cccc(-c2[nH]c(C(C)(C)C)nc2-c2ccc3c(c2)OCO3)n1`, the activity change, negative = inhibition was -75.7% (active).

In the case of `O=C(N[C@@H]1CC[C@@H](c2cccc(F)c2F)CN(CC(F)(F)F)C1=O)N1CCC(n2c(=O)[nH]c3ncccc32)CC1`, the activity change, negative = inhibition is 5.74% (inactive).

For `CCCCCCCCCCC(CO)CCCCCCCC` (stereo not given), the activity change, negative = inhibition was 7.89% (inactive).

Regarding `C[C@@H]1O[C@@H](O[C@H]2[C@H](Oc3cc(O)c4c(=O)cc(-c5ccc(O)cc5)oc4c3)O[C@H](CO)[C@@H](O)[C@@H]2O)[C@H](O)[C@H](O)[C@H]1O`, the activity change, negative = inhibition was 5.34% (inactive).

`CN(Cc1cnc2nc(N)nc(N)c2n1)c1ccc(C(=O)NC(CCC(=O)O)C(=O)O)cc1` (stereo not given): the activity change, negative = inhibition was -57.2% (inactive) and 1.6% (inactive).

Take `O=C(Nc1ccc(O)cc1)c1ccccc1O`: the activity change, negative = inhibition was 30.3% (inactive).

`C#C[C@]1(O)CCC2C3CCc4cc(OC5CCCC5)ccc4C3CC[C@@]21C` (stereo not given in full): the activity change, negative = inhibition is 33.4% (inactive).

As for `CC1OC(OCC2OC(Oc3c(-c4ccc(O)c(O)c4)oc4cc(O)cc(O)c4c3=O)C(O)C(O)C2O)C(O)C(O)C1O` (stereo not given), the activity change, negative = inhibition is -9.9% (inactive).

In the case of `COc1cccc2c1C(=O)c1c(O)c3c(c(O)c1C2=O)C[C@@](O)(C(=O)CO)C[C@@H]3O[C@H]1C[C@H](N)[C@@H](O)[C@H](C)O1`, the activity change, negative = inhibition was -80.9% (active).

Regarding `CCCCCCCCCCCCCCCCCCCCCC(=O)Nc1ccn([C@@H]2O[C@H](CO)[C@@H](O)[C@@H]2O)c(=O)n1`, the activity change, negative = inhibition was 8.14% (inactive).

`[2H]C([2H])([2H])C(O)(CCO[C@@H](C)[C@H]1CC[C@H]2/C(=C/C=C3/C[C@@H](O)C[C@H](O)C3=C)CCC[C@]12C)C([2H])([2H])[2H]`: the activity change, negative = inhibition was 0.514% (inactive).

With `CCCCCN=c1ccn(Cc2ccccc2)c2ccccc12`, the activity change, negative = inhibition was -3.35% (inactive).

Take `COC(=O)c1cc(Cl)ccc1OC`: the activity change, negative = inhibition was 1.3% (inactive).

Turning to `CC1CCCC(C)N1NC(=O)c1ccc(Cl)c(S(N)(=O)=O)c1` (stereo not given), the activity change, negative = inhibition is 15.9% (inactive).

Regarding `CN1CCN(CCCN2c3ccccc3Sc3ccc(Cl)cc32)CC1`, the activity change, negative = inhibition was 16.2% (inactive) and 18.1% (inactive).

For the compound `CC12C(=O)OC(=O)C1(C)C1CCC2O1` (stereo not given), the activity change, negative = inhibition is -87.3% (active).

As for `C[C@@H]1CC[C@@]2(OC1)O[C@H]1C[C@H]3[C@@H]4CC=C5C[C@@H](O)CC[C@]5(C)[C@H]4CC[C@]3(C)[C@H]1[C@@H]2C`, the activity change, negative = inhibition was 6.17% (inactive).

Consider `CCCCC(=O)O[C@]1(C(=O)CO)[C@@H](C)CC2C3CCC4=CC(=O)C=C[C@]4(C)[C@@]3(F)C(O)C[C@@]21C` (stereo not given in full), for which the activity change, negative = inhibition is 1.05% (inactive).

On to `CC(=O)OCC(=O)[C@@]1(O)[C@H](OC(C)=O)CC2C3CCC4=CC(=O)C=C[C@]4(C)[C@@]3(F)[C@@H](O)C[C@@]21C` (stereo not given in full), for which the activity change, negative = inhibition was -7.39% (inactive).

For `N[C@@]1(C(=O)O)CS(=O)(=O)[C@H]2[C@H](C(=O)O)[C@H]21`, the activity change, negative = inhibition was 8.77% (inactive).

As to `Cc1ccc(C(=O)Nc2ccc(CN3CCN(C)CC3)c(C(F)(F)F)c2)cc1C#Cc1cnc2cccnn12`, the activity change, negative = inhibition is -83% (active).

For the compound `O=C(NS(=O)(=O)c1ccc(Br)s1)c1ccc(Cl)cc1Cl`, the activity change, negative = inhibition is 15.3% (inactive).

As to `Nc1nc(=O)n([C@H]2C[C@@H](O)[C@@H](CO)O2)cc1Cl`, the activity change, negative = inhibition is 7.28% (inactive).

For `c1ccc(COCCCc2cnc[nH]2)cc1`, the activity change, negative = inhibition is -41.7% (inactive) and 17.9% (inactive).

Turning to `CCN(CC)CCCCN1c2ccccc2Oc2ccc(Cl)cc21`, the activity change, negative = inhibition was -10.3% (inactive) and 12.5% (inactive).

On to `N[C@H](Cc1cnc[nH]1)C(=O)O`, for which the activity change, negative = inhibition was 2.37% (inactive).

Regarding `Cc1ccc(C(=O)c2cc(O)c(O)c([N+](=O)[O-])c2)cc1`, the activity change, negative = inhibition is -80% (active) and 2.13% (inactive).

On to `COc1cc(NS(C)(=O)=O)ccc1Nc1c2ccccc2nc2ccccc12`, for which the activity change, negative = inhibition is -35.3% (inactive) and -53.5% (inactive).

`COc1ccc(Cc2nccc3cc(OC)c(OC)cc23)cc1OC`: the activity change, negative = inhibition is -2.52% (inactive) and -6.18% (inactive).

Turning to `COc1cccc2c1C(=O)c1c(O)c3c(c(O)c1C2=O)CC(O)(C(=O)CO)CC3OC1CC(N)C(O)C(C)O1` (stereo not given), the activity change, negative = inhibition is -89.5% (active).

`C[C@@H](NCCc1ccc(O)cc1)[C@@H](O)c1ccc(O)cc1`: the activity change, negative = inhibition was 24.4% (inactive).

As to `C=CC(=O)Nc1cccc(Oc2nc(Nc3ccc(N4CCN(C)CC4)cc3)ncc2Cl)c1`, the activity change, negative = inhibition is -59.1% (inactive).

As to `CC[C@@]1(O)C(=O)OCc2c1cc1n(c2=O)Cc2c-1nc1cc(F)c(C)c3c1c2[C@@H](N)CC3`, the activity change, negative = inhibition is -89.9% (active).

Turning to `C/C(=C(/CCOC(=O)C(C)C)SS/C(CCOC(=O)C(C)C)=C(\C)N(C=O)Cc1cnc(C)nc1N)N(C=O)Cc1cnc(C)nc1N`, the activity change, negative = inhibition is -5.95% (inactive).

`CN(C)c1ccc(C(=O)NCCCCCCC(=O)NO)cc1`: the activity change, negative = inhibition is -59.9% (inactive) and -86.2% (active) and -94.9% (active).

As to `NC(=S)N/N=C/c1ncccc1N`, the activity change, negative = inhibition was -83.2% (active).

Consider `CC(C)c1c(O)ccc2c1CCC1C(C)(C)CCC[C@]21C` (stereo not given in full), for which the activity change, negative = inhibition was 25.1% (inactive).

As to `CCN(CC)CCN(Cc1ccc(-c2ccc(C(F)(F)F)cc2)cc1)C(=O)Cn1c(SCc2ccc(F)cc2)nc(=O)c2c1CCC2`, the activity change, negative = inhibition was -77.9% (active).

On to `Cl/C(=C\n1cncn1)c1ccc(Cl)cc1Cl`, for which the activity change, negative = inhibition was -11.5% (inactive).

For `Cn1cnc(=N)c2[nH]cnc21`, the activity change, negative = inhibition was 11% (inactive).

For `CO[C@@H]1[C@H](N(C)C(=O)c2ccccc2)C[C@H]2O[C@]1(C)n1c3ccccc3c3c4c(c5c6ccccc6n2c5c31)C(=O)NC4`, the activity change, negative = inhibition is -86.8% (active).

As for `CC(=O)N1CCCC1C(=O)O` (stereo not given), the activity change, negative = inhibition was 6.22% (inactive).

`CCc1c(Cl)c(O)c(Cl)c(O)c1C(=O)O[C@H]1[C@H](O)[C@H](OC)[C@H](OCC2=C/C=C/C[C@H](O)/C(C)=C\[C@H](CC)[C@H](O[C@@H]3OC(C)(C)[C@@H](OC(=O)C(C)C)[C@H](O)[C@H]3O)/C(C)=C\C(C)=C\C[C@H]([C@@H](C)O)OC2=O)O[C@@H]1C`: the activity change, negative = inhibition was 16.6% (inactive).

As for `CC(C)(C)n1nc(-c2ccc(Cl)cc2)c2c(N)ncnc21`, the activity change, negative = inhibition is -91.7% (active).

For `C[C@@H](Oc1cc(-c2cnn(C3CCNCC3)c2)cnc1N)c1c(Cl)ccc(F)c1Cl`, the activity change, negative = inhibition is -43.1% (inactive) and -79.1% (active).

Regarding `O=c1cc(N2CCOCC2)nc2c3ccccc3ccn12`, the activity change, negative = inhibition was 7.41% (inactive).

`CCn1c(=O)n(C2=C(CO)CN(CC3CCCCCCC3)CC2)c2ccccc21`: the activity change, negative = inhibition is 12.4% (inactive) and -0.696% (inactive).

In the case of `Cc1ccc2c(c1)C(=O)[C@]1(O)CCN(c3ccccc3)C1=N2`, the activity change, negative = inhibition is 7.51% (inactive).

Turning to `Cc1cccc(C2CN(C)CCc3c2cc(O)c(O)c3Cl)c1` (stereo not given), the activity change, negative = inhibition was -3.35% (inactive).

As to `O=C(O)Cc1nn(Cc2nc3cc(C(F)(F)F)ccc3s2)c(=O)c2ccccc12`, the activity change, negative = inhibition was 19.5% (inactive).

Take `C=C[C@@]1(C)CC(=O)[C@]2(O)[C@@]3(C)[C@@H](O)CCC(C)(C)[C@@H]3[C@H](OC(=O)CCN(C)C)[C@H](OC(C)=O)[C@@]2(C)O1`: the activity change, negative = inhibition is 0.0952% (inactive).
